About 83,000 compounds went through this panel and 20% of them were active in at least one assay; those are over-represented in the sample as a whole.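 Single-dose data. Exposure time 48 hours. Values below 10 considered active.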 Unmarked numbers belong to inactive results. Activity calls are given as the source filed them.
Key:
Test in all cases: NCI-60 one-dose screen, 48 h (100 = growth as untreated, 0 = no growth, -100 = all killed)
Settings in all cases: 10 µM unless noted
SR leukemia = test system: SR leukemia
RPMI-8226 leukemia = test system: RPMI-8226 leukemia
OVCAR-8 ovarian = test system: OVCAR-8 ovarian
OVCAR-5 ovarian = test system: OVCAR-5 ovarian
OVCAR-4 ovarian = test system: OVCAR-4 ovarian
SK-OV-3 ovarian = test system: SK-OV-3 ovarian
OVCAR-3 ovarian = test system: OVCAR-3 ovarian
HS 578T breast = test system: HS 578T breast
NCI/ADR-RES ovarian = test system: NCI/ADR-RES ovarian
T-47D breast = test system: T-47D breast
BT-549 breast = test system: BT-549 breast
MDA-MB-435 melanoma = test system: MDA-MB-435 melanoma
SW-620 colon = test system: SW-620 colon
HCC-2998 colon = test system: HCC-2998 colon
KM12 colon = test system: KM12 colon
IGROV1 ovarian = test system: IGROV1 ovarian
MCF7 breast = test system: MCF7 breast
HCT-116 colon = test system: HCT-116 colon

SMILES | growth (SR leukemia) | growth (RPMI-8226 leukemia) | growth (OVCAR-8 ovarian) | growth (OVCAR-5 ovarian) | growth (OVCAR-4 ovarian) | growth (SK-OV-3 ovarian) [%] | growth (OVCAR-3 ovarian) | growth (HS 578T breast) | growth (NCI/ADR-RES ovarian) | growth (T-47D breast) | growth (BT-549 breast) | growth (MDA-MB-435 melanoma) | growth (SW-620 colon) | growth (HCC-2998 colon) | growth (KM12 colon) | growth (IGROV1 ovarian) | growth (MCF7 breast) | growth (HCT-116 colon)
Cc1ccc(S(=O)(=O)n2cc(C(=O)C(=O)N3CCOCC3)c3ccccc32)cc1 | 77.8% | 59.6% | 91.5% | 85.7% | 89.1% | 97.9 | 91.4% | 101% | 75.1% | 74.8% | 87.5% | 104% | 101% | 99.6% | 98.7% |  |  | 
Cc1ccc(-c2cc3nc(C(Cl)Cl)nc(-c4ccccc4C)n3n2)cc1 | 17.7% | 48.1% | 90.5% | 92.7% | 74.9% |  | 22.4% | 82.2% | 60.3% | 49.7% | 88.7% | -2.12% (active) | 46.1% | 81.8% | 26.1% | 83.7% | 70.3% | 49.6%
ClC(Cl)c1nc(-c2ccccc2)nc2cc(-c3ccccc3)nn12 | 90.7% | 17.3% | 81.3% | 121% | 63.4% |  | -9.5% (active) | 63% | 54.6% | 24.2% | 93.3% | 94.2% | 14.8% | 88.9% | 37.3% | 67% | 47.9% | 29.7%
CC(=O)Oc1csc(N(C(C)=O)c2cc(C(=O)O)cc(C(=O)O)c2)n1 | 114% | 43.3% | 104% | 101% | 90.4% | 111 | 105% |  | 99.2% | 108% | 82.8% | 102% | 96.1% | 98.6% | 99.8% |  | 95% | 91.3%
CC1CN(c2oc(-c3ccccc3)nc2C#N)CC(C)O1 (stereo not given) | 102% | 104% | 102% | 102% | 99.4% |  | 116% | 102% | 107% | 94.7% | 99.4% | 103% | 104% | 110% | 103% | 97.7% | 77.1% | 104%
COc1ccc(-c2ccc(-c3ccc(C(=N)N)cn3)s2)cc1OC | 63.1% | 89% | 102% | 103% | 96.1% |  | 109% | 97.2% | 108% | 84.6% | 94.4% | 103% | 90.3% | 109% | 95.9% | 101% | 84.9% | 80.2%
Cc1[nH]c2ccc(F)cc2c1CCNC(=O)C1CCN(C(=O)c2ccccc2)CC1 | 97.3% [25 µM] | 10% [25 µM] | 93.3% [25 µM] | 95.1% [25 µM] | 78.6% [25 µM] |  | 98.2% [25 µM] | 87.7% [25 µM] | 95.5% [25 µM] | 68.9% [25 µM] | 93.5% [25 µM] | 96.7% [25 µM] | 96.5% [25 µM] | 104% [25 µM] | 95.6% [25 µM] | 82.5% [25 µM] | 93.9% [25 µM] | 93.3% [25 µM]
Cc1ccc(-c2cc3nc(C(Cl)Cl)nc(-c4cccnc4)n3n2)cc1 | 14.6% | 16.5% | 22.7% | 24.2% | 9.57% (active) |  | -40.7% (active) | 28.3% | -3.44% (active) | 37.9% | 73.4% | 1.09% (active) | 0.933% (active) | -53.9% (active) | -35.4% (active) | 33.6% | 41.5% | 6.32% (active)
COc1ccc(S(=O)(=O)n2ccc(-c3ccc4c(c3)CCC(C)(C)O4)n2)cc1OC | 60.2% | 59% | 74.6% | 105% | 46% |  | 70.9% | 91.5% | 56.5% | 43.7% |  | 79.6% | 79.9% | 78.9% |  | 84.3% | 64.3% | 61.5%
COc1cc(-c2nc(N=Nc3c(O)[nH]c4ccc(Br)cc34)[nH]c(=O)c2C#N)cc(OC)c1OC | 88.2% | 98.2% | 93.5% | 101% |  | 108 | 102% | 93.8% | 102% | 90.6% | 105% | 102% | 93.4% | 117% | 100% | 101% | 99.7% | 99.2%
Clc1cc(Cl)cc(-c2ccc(-c3ccc(/C=N/NC4=NCCN4)cc3)s2)c1 | 8.3% (active) | 9.95% (active) | 85% | 95.2% | 81% |  | 14.2% | 82.1% | 45.6% | 56.4% | 94.3% | 25.8% | -59.7% (active) | 19.3% | -2.85% (active) | 43.3% | 16% | -10.4% (active)
CC(=O)c1cc2c(N)c(C(=O)Nc3cccc4c3OCCO4)sc2nc1C | 80.8% | 99.7% | 106% | 100% | 110% | 35.8 | 105% | 96.3% | 96.8% | 56% | 103% | 24.1% | 95.1% | 95% | 98.7% |  | 94.9% | 96.4%
CCc1ccc(-c2ccc(=O)n(-c3ccc(S(N)(=O)=O)cc3)n2)cc1 | -11.9% (active) | -29.9% (active) | 51.2% | 91.6% | 74.5% | 49.5 | -56.8% (active) | 28.6% | 1% (active) | 33.4% | 7.69% (active) | -17.8% (active) | 7.19% (active) | 53.9% | 13.6% |  |  | 16.8%
COc1ccc(Nc2nc(N)nc3c2CCN(Cc2ccc(OC)cc2OC)C3=O)cc1 | 60.2% | 41.9% | 82.6% | 72.5% | 91.2% | 90.5 | 88% | 82.7% | 93.4% | 75.9% | 74.9% | 79.2% |  | 94.2% | 85.1% |  |  | 49.9%
COc1ccc(C2=CC(c3cc(OC)c(OC)c(OC)c3)NC(=O)N2)cc1OC (stereo not given) | 9.57% (active) | 4.8% (active) | 18.8% | 34.6% | 18.8% | 23.3 | -24% (active) |  | 13.7% |  | 8.72% (active) | 7.31% (active) | 17.3% | 18.7% | -26.8% (active) |  | 15% | 13.4%
O=[N+]([O-])c1ccc(OCCCOc2ccccc2)cc1 | 92.3% | 97.7% | 105% | 107% | 100% | 105 | 99.3% | 108% | 99.8% | 110% | 93.1% | 99% | 107% | 101% | 101% |  | 93% | 97.4%
C=C1C(=O)O[C@H]2[C@H]1CC/C(Cn1cc(CNC(=O)Cc3cn(C(=O)c4ccc(Cl)cc4)c4ccc(OC)cc34)nn1)=C\CC[C@@]1(C)O[C@@H]21 | -28% (active) | -40.2% (active) | -64.2% (active) | 58.3% | 18.8% | 88.9 | -82.3% (active) | 24.7% | 95.9% | -61.6% (active) | -3.93% (active) | -63.2% (active) | -67.4% (active) | 8.2% (active) | 41.9% |  |  | -95% (active)
COc1ccc2cc(-c3ccc(-c4ccc(C(=N)N)cc4)s3)ccc2c1 | 30.4% | 91% | 101% | 103% | 97.3% |  | -15.4% (active) | 105% | 106% | 91.2% | 97.9% | 108% | 84.6% | 101% | 66.4% | 69.6% | 73.2% | 71.3%

— PubChem BioAssay (NCI)
